# Measurements taken from PubChem BioAssay (EPA / NIEHS).
# Inconclusive results are not listed. Calls of active or inactive are those of the source. Rule for the calls: active = hit-call score of the fitted dose curve at least 0.9, where 1 is the maximum; inconclusive = response in the unintended direction; inactive = score below 0.9.
# Key:
# [1] = ACEA_AR_agonist_AUC_viability: ACEA Biosciences xCELLigence Real-Time Cell Analysis on Androgen Receptor Agonism for Viability (AID 2283775);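 for AC50: viability read 80 hours after compound addition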
# In short: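 Read-out is area under the impedance curve at 80 h post-dose in 22Rv1 cells, with DMSO as baseline and signal loss taken as reduced viability. Compounds ran in duplicate from 100 uM final.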
# [2] = ACEA_AR_antagonist_AUC_viability: ACEA Biosciences xCELLigence Real-Time Cell Analysis on Androgen Receptor Antagonism for Viability (AID 2283776);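 note: 22Rv1 human prostate cancer cells growing on impedance electrode plates; area under impedance growth curve at 80 h after dosing as viability; hits lower the growth signal relative to DMSO meaning cytotoxicity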
# In short: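 Real-time electrical impedance tracks 22Rv1 proliferation after continuous compound exposure (top 100 uM final, 1:4 steps, 8 concentrations). The 80 h area-under-curve serves as the cytotoxicity readout relative to DMSO.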
# [3] = ACEA_ER_AUC_viability: ACEA Biosciences xCELLigence Real-Time Cell Analysis on Estrogen Receptor Agonism for Viability (AID 2283782);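 note: hit means loss of impedance signal meaning reduced cell growth or viability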
# In short: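 T-47D; phenol red-free RPMI1640 + 10% CS-FBS; 8 conc., 1:4 serial, max 100 uM final, ≤0.5% DMSO; n = 2; continuous exposure; impedance monitored to 80 h post-dose; AUC vs DMSO.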
# [4] = biological target: Luciferin 4-monooxygenase (Photinus pyralis) (UniProt P08659); test: CCTE_Simmons_QuantiLum_inhib_2: CCTE's Firefly Luciferase Inhibition Assay, Simmons Lab (AID 2283767);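 for AC50: potency for inhibitors that lower luciferase luminescence relative to DMSO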
# In short: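 Counter-screen for nonspecific enzyme inhibition: purified firefly luciferase incubated 30 min at 37C with chemicals up to 87.5 uM final, then luminescence measured after luciferin/dATP injection; activity fitted against DMSO baseline.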
# AR (gene 367) = AR (gene 367) (UniProt P10275); test: ACEA_AR_agonist_80hr: ACEA Biosciences xCELLigence Real-Time Cell Analysis on Androgen Receptor Agonism for Proliferation (AID 2283783);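 note: hits increase impedance growth signal above DMSO baseline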
# In short: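 Androgen-driven proliferation in 22Rv1 cells is tracked as electrical impedance, taken 80 h after continuous exposure to compound (eight concentrations, 1:4 steps, maximum 100 uM final). Activity is fitted in the positive direction with DMSO as baseline.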
# Sequence of AR (gene 367) (P10275 whole entry, looked up): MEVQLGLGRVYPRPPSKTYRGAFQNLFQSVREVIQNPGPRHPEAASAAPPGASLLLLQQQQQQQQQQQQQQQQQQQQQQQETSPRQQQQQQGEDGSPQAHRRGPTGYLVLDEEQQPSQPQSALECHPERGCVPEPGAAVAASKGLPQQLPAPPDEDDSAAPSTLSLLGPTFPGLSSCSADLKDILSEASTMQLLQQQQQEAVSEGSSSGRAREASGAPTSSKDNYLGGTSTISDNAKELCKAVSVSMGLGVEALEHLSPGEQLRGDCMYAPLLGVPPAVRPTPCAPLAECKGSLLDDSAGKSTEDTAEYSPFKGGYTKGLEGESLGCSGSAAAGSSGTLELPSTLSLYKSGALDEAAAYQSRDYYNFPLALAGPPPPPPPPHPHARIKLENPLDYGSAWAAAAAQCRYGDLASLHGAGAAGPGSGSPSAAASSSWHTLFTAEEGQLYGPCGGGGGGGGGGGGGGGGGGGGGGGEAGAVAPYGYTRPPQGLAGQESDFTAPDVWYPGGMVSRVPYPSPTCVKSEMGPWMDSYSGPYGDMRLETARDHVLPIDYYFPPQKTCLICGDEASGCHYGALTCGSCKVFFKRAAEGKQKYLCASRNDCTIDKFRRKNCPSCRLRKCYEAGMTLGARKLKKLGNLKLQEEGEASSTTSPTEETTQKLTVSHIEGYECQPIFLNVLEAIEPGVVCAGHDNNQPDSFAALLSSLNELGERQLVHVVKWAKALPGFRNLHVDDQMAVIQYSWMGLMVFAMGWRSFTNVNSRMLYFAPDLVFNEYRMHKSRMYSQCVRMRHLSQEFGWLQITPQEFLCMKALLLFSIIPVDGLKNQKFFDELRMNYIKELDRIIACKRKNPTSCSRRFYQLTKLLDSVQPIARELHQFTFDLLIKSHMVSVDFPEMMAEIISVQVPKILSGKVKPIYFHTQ
# Sequence of Luciferin 4-monooxygenase (Photinus pyralis) (P08659 whole entry, looked up): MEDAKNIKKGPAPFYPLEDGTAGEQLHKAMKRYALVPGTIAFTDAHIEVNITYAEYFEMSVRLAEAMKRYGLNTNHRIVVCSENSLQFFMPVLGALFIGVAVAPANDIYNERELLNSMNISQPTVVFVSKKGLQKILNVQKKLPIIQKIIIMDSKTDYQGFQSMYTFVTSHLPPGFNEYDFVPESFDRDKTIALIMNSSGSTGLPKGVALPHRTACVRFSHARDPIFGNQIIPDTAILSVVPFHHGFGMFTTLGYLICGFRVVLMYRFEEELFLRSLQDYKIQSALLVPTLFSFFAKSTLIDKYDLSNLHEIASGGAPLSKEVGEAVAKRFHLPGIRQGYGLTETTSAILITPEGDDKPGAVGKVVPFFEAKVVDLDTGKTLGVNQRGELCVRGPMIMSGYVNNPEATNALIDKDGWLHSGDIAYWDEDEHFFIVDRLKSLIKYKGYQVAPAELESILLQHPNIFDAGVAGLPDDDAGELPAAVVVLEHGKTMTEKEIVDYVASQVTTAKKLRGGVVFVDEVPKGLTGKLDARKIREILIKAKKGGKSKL
smiles,measurement,setting,value
COc1ccc(-n2nc(C(F)F)cc2-c2ccc(S(C)=O)cc2)cc1 (stereo not drawn),outcome,[1],inactive
same,outcome,[2],inactive
CC(C)=CCC/C(C)=C/CO,AC50,[1],33 µM (active)
same,AC50,[2],25.6 µM (active)
CC(C)CCCCCCCOC(=O)CCCCC(=O)OCCCCCCCC(C)C,outcome,[1],inactive
same,outcome,[2],inactive
same,outcome,[3],inactive
CCOC(=O)COc1ccc2c(c1)CC(NCC(O)c1cccc(Cl)c1)CC2 (stereo not drawn),AC50,[1],63.6 µM (active)
same,AC50,[2],24.1 µM (active)
same,AC50,[3],16.2 µM (active)
CCOCCO,outcome,[1],inactive
same,outcome,[2],inactive
same,outcome,[3],inactive
Cc1ccc(S(=O)(=O)O)cc1C,outcome,[1],inactive
same,outcome,[2],inactive
same,outcome,[3],inactive
O=C1CCCCCN1,outcome,[1],inactive
same,outcome,[2],inactive
CC1=CC(=O)CC(C)(C)C1,outcome,[1],inactive
same,outcome,[2],inactive
CC[C@H]1OC(=O)[C@H](C)[C@@H](O[C@H]2C[C@@](C)(OC)[C@@H](O)[C@H](C)O2)[C@H](C)[C@@H](O[C@@H]2O[C@H](C)C[C@H](N(C)C)[C@H]2O)[C@](C)(O)C[C@@H](C)C(=O)[C@H](C)[C@@H](O)[C@]1(C)O,outcome,[1],inactive
O=C(NS(=O)(=O)/C=C/c1ccccc1)c1ccc(F)cc1Cl,AC50,[1],5.76 µM (active)
same,AC50,[2],13.1 µM (active)
O=C(O)CC(O)C(=O)O (stereo not drawn),outcome,[1],inactive
same,outcome,[2],inactive
CCCCC(CC)COC(=O)CCCCCCCCC(=O)OCC(CC)CCCC (stereo not drawn),outcome,[1],inactive
CCOCCOCCOCCO,outcome,[1],inactive
same,outcome,[2],inactive
Cc1ccc(C)c(O)c1,outcome,[1],inactive
same,outcome,[2],inactive
same,outcome,[3],inactive
COc1ccc(/C=C/S(=O)(=O)NC(=O)c2ccc(C)cc2Cl)cc1,AC50,[1],16.3 µM (active)
same,AC50,[2],22.7 µM (active)
COC(=O)c1c(Cl)c(Cl)c(C(=O)OC)c(Cl)c1Cl,outcome,[1],inactive
same,AC50,[2],50 µM (active)
same,outcome,[3],inactive
CC(=O)c1ccc2c(c1)[C@H](NC(=O)c1ccc(F)cc1)[C@@H](O)C(C)(C)O2,outcome,[1],inactive
same,outcome,[2],inactive
C[C@](N)(Cc1ccc(O)c(O)c1)C(=O)O,AC50,[4],53.8 µM (active)
same,outcome,[3],inactive
CC(=O)OCCC(C)C,outcome,[1],inactive
same,outcome,[2],inactive
CC(C)=CCC/C(C)=C\CO,outcome,[4],inactive
same,outcome,[2],inactive
same,outcome,AR (gene 367),inactive
CCCCCCCCCCCCCCCO,AC50,[1],78.9 µM (active)
same,AC50,[2],89.4 µM (active)
same,outcome,[3],inactive
Clc1nc(Cl)c(Cl)c(Cl)c1Cl,outcome,[1],inactive
same,AC50,[2],50 µM (active)
same,AC50,[3],92 µM (active)
CCCCC(CC)COC(=O)c1ccc(C(=O)OCC(CC)CCCC)cc1 (stereo not drawn),outcome,AR (gene 367),inactive
C1N2CN3CN1CN(C2)C3,outcome,AR (gene 367),inactive
